Source: PubChem
Most compounds without a hit are left out; they make up all but 19% or so of the library.
DT40 TDP1 CPT: qHTS for Inhibitors of human tyrosyl-DNA phosphodiesterase 1 (TDP1): qHTS in cells in presence of CPT | chicken DT40 Tdp1-/-;hTDP1 cells + 20 nM CPT, ATP luminescence, 48 h | Potency, µM (series often up to 46.2 µM), without a hit: at the highest dose activity change, negative = growth inhibition, usual class: inhibitors | 420,000 tested, 12% active | AID 686979, 2013; note: potency is the fitted concentration of half-maximal effect; nearly all actives have a fitted effect of over 55% in size
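Cell growth measured by CellTiter-Glo luminescence after a minimum 48 h, 37 C compound exposure with 20 nM CPT in Tdp1-knockout DT40 cells stably expressing hTDP1, seeded 400/well; qHTS titration format.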
uPA generation: qHTS for Inhibitors of Cell Surface uPA Generation. 330,000 tested, 0.31% active. cell surface uPA generation assay, qHTS. Potency, µM (doses to about 38.3 µM), inactives show at the top dose activity change, negative = inhibition, hits mostly inhibitors; active = well fitted inhibition curve with a large enough effect; inconclusive = small, poorly fitted or top-dose-only effect; inactive = no such curve, though single readings can be large or run the other way; tested in mouse RAW 264.7 cells; note: potency is the fitted concentration of half-maximal effect; nearly all actives have a fitted effect of over 55% in size
IL1B secr inh: qHTS for Inhibitors of Inflammasome Signaling: IL-1-beta AlphaLISA Primary Screen | THP-1 LPS/ATP IL-1B secretion, AlphaLISA, 16 h; hits give low values | activity change, % at 57.5 µM | 360,000 tested, 4.7% active | AID 743279, 2014; in the data active = activity change below about -50%; inconclusive = mostly about -30% to -49%
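THP-1 cells pretreated 1 hr with compounds (up to 57.5 uM final), then stimulated with LPS (250 ng/mL final) plus ATP (1.25 mM final); secreted IL-1B measured by AlphaLISA after 16 hr, decreased signal indicating inhibition.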
HT1080 IDH1KD tx: qHTS for induction of synthetic lethality in tumor cells producing 2HG: qHTS for the HT-1080-IDH1KD cell line; AID 686971, 2013; 360,000 tested, 2% active; HT-1080 IDH1 knockdown viability, ATP luminescence, 48 h; Potency, µM (titrated, usually from 46.1 µM), for inactives: top-dose activity, negative = toxicity, usual class: cytotoxic;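 note: potency is the fitted concentration of half-maximal effect; 0% = DMSO wells and -100% = cell-free medium wells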
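Luminescent ATP read-out (CellTiter-Glo, 10 min at room temperature) after 48 h compound exposure at 37 °C gave viability of IDH1-knockdown HT-1080 cells. Activity was normalised to DMSO and cell-free wells, then fitted as concentration-response curves.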
TDP1 cell noCPT: qHTS for Inhibitors of human tyrosyl-DNA phosphodiesterase 1 (TDP1): qHTS in cells in absence of CPT; DT40 Tdp1-/- hTDP1 cells, no CPT, ATP luminescence, 48 h; Potency, µM (series often up to 46.2 µM), without a hit: at the highest dose activity change, negative = growth inhibition, actives largely listed as inhibitors; 420,000 tested, 15% active; AID 686978, 2013; note: potency is the fitted concentration of half-maximal effect; nearly all actives have a fitted effect of over 55% in size
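Chicken DT40 Tdp1-/- cells stably complemented with human TDP1 were seeded at 400 cells/well with DMSO in place of 20 nM camptothecin. After compound pinning, cells grew at least 48 hr at 37 °C; viability read by CellTiter-Glo luminescence.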
HT1080-NT tox: qHTS for induction of synthetic lethality in tumor cells producing 2HG: qHTS for the HT-1080-NT fibrosarcoma cell line | 360,000 tested, 1.6% active | HT-1080-NT fibrosarcoma viability, CellTiter-Glo ATP luminescence, 48 h | Potency, µM (highest dose often 46.1 µM), without a hit: top-dose activity, negative = less viability, actives largely listed as cytotoxic;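 note: NT is the 2HG producing partner of a matched IDH1 knockdown line; potency is the fitted concentration of half-maximal effect; 0% = DMSO-treated cells and -100% = media-only wells without cells; nearly all actives have a fitted effect of over 55% in size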
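Viability of the 2HG-overproducing fibrosarcoma line after 48 hours of compound exposure at 37 degrees C was determined by luminescence with CellTiter-Glo, and concentration-effect curves were then fitted and categorized.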
* marks the source's active call; other numbers are inactive results; ? = inconclusive; · = no result shown; [ ] = another dose, or the depositor's remark. Unless noted, calls come from the whole dose curve; as a rule, active = well fitted curve in the direction sought with a large enough effect; inconclusive = small, poorly fitted or top-dose-only effect, or another doubt; inactive = no such curve, though single readings can be large; an effect the other way counts as inactive or inconclusive. Unless noted, % is set by controls: 0 for no effect and ±100 for the full control effect.

SMILES | DT40 TDP1 CPT | uPA generation | IL1B secr inh | HT1080 IDH1KD tx | TDP1 cell noCPT | HT1080-NT tox
CCCCn1nnnc1C(c1ccccc1)N1CCN(c2cc(C)ccc2C)CC1 (stereo not drawn) | ? | · | -4 | ? | ? | -23%
CCCN1CNc2c(c(=O)[nH]c(=S)n2CCc2cc(C)ccc2C)C1 | ? | · | · | 14% | 13µM* | 4%
COc1cccc(NC(=O)N2CCC(CN3CCOCC3)CC2)c1 | 3% | · | · | · | -5% | ·
COc1ccc(C2C=C(c3ccccc3)Nc3nc(NC(=O)/C=C/c4ccccc4OC)nn32)cc1 (stereo not drawn) | 5.8µM* | · | · | · | 2.6µM* | ·
Cc1nc2c(ccc3nc(NC(=O)C(c4ccccc4)c4ccccc4)sc32)s1 | 7.3µM* | 4% | 1 | -5% | 7.3µM* | 2%
CCCCNc1c(-c2ccc(OC)c(SC(C)CC)c2)nc2cnccn12 (stereo not drawn) | ? | -4% | -67* | 0% | 26µM* | -8%
CCN(CC)S(=O)(=O)c1cccc(NC(=O)COC(=O)c2[nH]c(C)c(C(C)=O)c2C)c1 | 1.8µM* | · | 53 | ? | 1µM* | 0%
C=CC(C)(C)c1c2c(c(O)c3c(=O)c4ccc(O)c(O)c4oc13)C=CC(C)(C)O2 | 3%[9.04 µM] | · | · | · | -23%[9.04 µM] | ·
CCc1cc2c(cc3c(=O)n(CC(=O)NC(C)C)nc(CC)n32)s1 | ? | · | · | · | 16µM* | ·
CCC(/C=C1\Sc2ccc(OC)cc2N1CC)=C\c1sc2ccc(OC)cc2[n+]1CCCS(=O)(=O)[O-] | 3.3µM* | -15% | ? | -7% | 1.8µM* | -11%
COCC(=O)N1C[C@H](C)[C@H](OC)CN(C)C(=O)c2cc(NC(=O)Nc3cccc(F)c3)ccc2OC[C@@H]1C | 12µM* | · | -29 | -7% | 10µM* | 0%
C[C@H](NC(=O)c1ncn2c1C(=O)N[C@@H](C)C2)C(=O)OC(C)(C)C | 2% | · | -15 | 0% | -10% | 2%
CSCC[C@H](NC(=O)Cc1ccc(Cl)cc1)C(=O)N1CCC2(CC1)NCCc1[nH]cnc12 | -1% | 4% | ? | -9% | 8% | -1%
Cc1cc(-n2c(=O)[nH]c(=O)n(C)c2=O)ccc1Oc1ccc(S(=O)(=O)C(F)(F)F)cc1 | ? | · | · | · | 17µM* | ·
CC(CN(C)C)CN1c2ccccc2S(=O)(=O)c2ccccc21 (stereo not drawn) | -3% | · | · | · | -11% | ·
Cc1ccc(S(=O)(=O)N2C[C@H]3C(=O)C[C@@H](c4ccc(Cl)cc4)N(S(=O)(=O)c4ccccc4C)[C@H]3C[C@H]2c2ccc(Cl)cc2)cc1 | -16% | · | -2 | 12% | ? | 1%
Cc1nc2c(ccc3nc(NC(=O)c4ccc5c(c4)OCCO5)sc32)s1 | 16µM* | -27% | ? | -1% | 18µM* | 1%
COc1ccc(-c2nnc(SCC(=O)N(C)C3CCCCC3)o2)cc1OC | 16µM* | · | · | · | 12µM* | ·
O=C(NC(=S)Nc1cccc([N+](=O)[O-])c1)c1ccco1 | 3% | -4% | 15 | -3% | -13% | -6%
CCc1ccccc1NC(=O)Cn1nc2c3cc(F)ccc3n(Cc3cccc(C)c3)cc-2c1=O | -2% | · | · | · | -2% | ·
C[C@H]1CN([C@@H](C)CO)C(=O)CCCn2cc(nn2)CO[C@@H]1CN(C)C(=O)Nc1cccc(F)c1 | 3% | · | 12 | 7% | 5% | 1%
Cc1cc(C)c2sc(NC(=O)C3CC3)nc2c1 | 0% | -10% | -1 | -12% | ? | 1%
COc1ccc(NS(=O)(=O)c2ccc3ccccc3c2)c2ncccc12 | 8.2µM* | -15% | 91 | ? | 6.5µM* | -30%
COC(=O)[C@H]1[C@@H](C)N(Cc2ccccc2)C(=O)N[C@H]1c1cccc(C(F)(F)F)c1 | -29% | 0% | 14 | -2% | ? | 0%
COc1ccc(CNC(=S)NC(C)CCc2ccccc2)cc1 (stereo not drawn) | ? | 3% | -21 | -17% | ? | -13%
SMILES | DT40 TDP1 CPT | uPA generation | IL1B secr inh | HT1080 IDH1KD tx | TDP1 cell noCPT | HT1080-NT tox
COc1ccc(/C=N/NC(=O)c2cccc([N+](=O)[O-])c2)cc1O | -29% | 5% | 7 | -19% | ? | -15%
COc1ccc(-c2nc(CCNC(=O)c3ccccc3)cs2)cc1OC | 23µM* | · | · | · | 23µM* | ·
Clc1ccc(-n2cc(-c3ccc(Br)cc3)[n+]3c2CCCCC3)cc1 | 5.8µM* | ? | -15 | ? | 6.5µM* | -7%
CC1CCC/C=C/C(=O)c2c(O)cc(O)cc2CC(=O)O1 (stereo not drawn) | 4.6µM* | ? | -115* | 21µM* | 4.1µM* | 18µM*
COC(=O)CCCN1C(=O)NC(c2ccc(-c3ccccc3)cc2)C(C(=O)OCc2ccccc2)=C1C (stereo not drawn) | ? | -20% | -9 | -4% | ? | -5%
O=C(O)c1ccccc1NC(=O)C1CCN(S(=O)(=O)c2cccc3nsnc23)CC1 | -20% | -2% | 10 | -2% | 16µM* | 6%
CCC(=O)N[C@@H]1c2ccccc2C2(CCN(Cc3cnc(N(C)C)s3)CC2)[C@H]1OC | 35%[9.04 µM] | · | · | · | -3% | ·
COC(=O)c1ccc2c(c1)C(=O)/C(=C/c1ccc(C)cc1)O2 | 18µM* | 2% | 0 | -3% | 13µM* | -5%
Cc1cc(=O)n2nc(N3CCC(C(=O)Nc4ccc(Br)cc4F)CC3)sc2n1 | ? | · | · | · | 3% | ·
CCOC(=O)c1cc(-c2ccccc2)sc1NC(=S)Nc1cc(C)ccn1 | ? | 4% | 0 | 13% | 10µM* | 26%
Cc1ccc(SCC2(O)CCN(S(=O)(=O)c3ccc(Cl)cc3)CC2)cc1 | -27% | 0% | -18 | -22% | ? | -16%
CCCCc1nn2c(=O)cc(COC(=O)C(C)Oc3ccccc3)nc2s1 (stereo not drawn) | -4% | · | · | · | -4% | ·
O=C1C=CC(=O)N1 | 3.3µM* | ? | -12 | ? | 3.3µM* | ?
COc1ccc(CSc2ccc(S(=O)(=O)N3CCCC3)cn2)cc1F | 23µM* | · | -13 | -11% | 16µM* | -13%
Cc1ccc(NC(=O)COC(=O)CC2SC(N3CCCC3)=NC2=O)cc1 (stereo not drawn) | 3% | 3% | 3 | 19% | 0% | 8%
COC(=O)[C@@H]1[C@H]2SC(C)(C)[C@H](C(=O)OC)N2C(=O)N1Cc1cc2ccccc2n1S(=O)(=O)c1ccccc1 | ? | · | · | · | 13µM* | ·
CC(C)(C)OC(=O)NCCCCCNC(=O)c1[nH]cnc1C(=O)Nc1cc(Br)ccc1F | 12µM* | · | -14 | 12% | 5.8µM* | 7%
